# According to ChEMBL document CHEMBL3988442, “University of Dundee, Small-Polar-MMV Screening Library” (2021):
# For some of these results: Results with a measured potency or affinity are listed apart.
# How the values were obtained:
# Set-up in all cases: scale not given: direction of the effect not stated beside the values
# [1] = biological target: Protein translocase subunit SecA (Escherichia coli (strain K12)) (UniProt P10408); assay: Assay to Identify E. coli SecA ATPase Inhibitors; type: functional; details: 30 µM
# [2] = biological target: T1, Ubiquitin-activating enzyme e1, putative (Leishmania donovani (strain BPK282A1)) (UniProt E9BSI1); assay: Leishmania donovani Ubiquitin Activating Enzyme (LdE1); type: functional; details: 30 µM
# T1 sequence (whole entry): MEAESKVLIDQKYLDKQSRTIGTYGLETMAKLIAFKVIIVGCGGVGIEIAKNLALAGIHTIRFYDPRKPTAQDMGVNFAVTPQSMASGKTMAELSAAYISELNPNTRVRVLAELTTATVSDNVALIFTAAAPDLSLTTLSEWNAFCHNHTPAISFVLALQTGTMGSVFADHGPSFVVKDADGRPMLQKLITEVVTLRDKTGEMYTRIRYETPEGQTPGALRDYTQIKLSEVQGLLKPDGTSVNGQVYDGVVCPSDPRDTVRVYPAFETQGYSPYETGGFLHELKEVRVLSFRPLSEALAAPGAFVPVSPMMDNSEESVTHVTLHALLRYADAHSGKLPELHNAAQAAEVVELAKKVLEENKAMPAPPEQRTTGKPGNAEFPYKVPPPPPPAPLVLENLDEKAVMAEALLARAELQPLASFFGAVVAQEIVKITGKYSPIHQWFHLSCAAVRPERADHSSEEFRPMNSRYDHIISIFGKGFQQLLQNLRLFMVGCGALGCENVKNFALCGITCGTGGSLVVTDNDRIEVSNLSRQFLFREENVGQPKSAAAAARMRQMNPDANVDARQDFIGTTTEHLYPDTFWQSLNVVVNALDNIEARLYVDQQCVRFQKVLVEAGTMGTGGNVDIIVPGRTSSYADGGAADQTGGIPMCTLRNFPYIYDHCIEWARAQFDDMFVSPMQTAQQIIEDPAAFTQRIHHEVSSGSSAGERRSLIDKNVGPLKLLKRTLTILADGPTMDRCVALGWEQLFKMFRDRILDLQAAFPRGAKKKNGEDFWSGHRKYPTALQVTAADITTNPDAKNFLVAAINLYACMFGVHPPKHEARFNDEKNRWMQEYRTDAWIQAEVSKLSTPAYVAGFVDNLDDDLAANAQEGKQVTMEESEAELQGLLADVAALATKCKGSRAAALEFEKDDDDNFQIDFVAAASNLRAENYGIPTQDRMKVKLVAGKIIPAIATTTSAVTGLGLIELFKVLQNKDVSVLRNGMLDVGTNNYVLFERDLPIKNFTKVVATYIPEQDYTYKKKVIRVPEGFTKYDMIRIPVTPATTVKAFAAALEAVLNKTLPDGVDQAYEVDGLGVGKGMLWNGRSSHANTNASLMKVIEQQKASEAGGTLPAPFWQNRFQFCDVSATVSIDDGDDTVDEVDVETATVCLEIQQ
# [3] = biological target: AMP-activated protein kinase, AMPK (Homo sapiens) (UniProt P54646+O43741+P54619+Q9UGJ0+Q9Y478+Q13131+Q9UGI9); assay: AMP-dependent Kinase enzyme assay. An in vitro enzyme assay that detects ADP turnover that is directly proportional to AMPK activity. This uses naive AMPK that is activated during the assay with MK-8722; type: functional; details: 30 µM
# [4] = biological target: Sialic acid-binding Ig-like lectin 9 (Homo sapiens) (UniProt Q9Y336); assay: Hs-Siglec9 ALPHAscreen SOP 20170721; details: 10 µM
# Trypanosoma cruzi = assay: Trypanosoma cruzi phosphomannomutase and mannose-1-phosphate guanylyltransferase assay; type: functional; details: 10 µM
# [5] = biological target: T2, Arginase-2, mitochondrial (Homo sapiens) (UniProt P78540); assay: in vitro enzyme assay to detect the production of urea directly proportional to the activity of Arginase II; type: functional; details: 33.3 µM; note: in the data most compounds retested in dose-response had high values
# T2 sequence (whole entry): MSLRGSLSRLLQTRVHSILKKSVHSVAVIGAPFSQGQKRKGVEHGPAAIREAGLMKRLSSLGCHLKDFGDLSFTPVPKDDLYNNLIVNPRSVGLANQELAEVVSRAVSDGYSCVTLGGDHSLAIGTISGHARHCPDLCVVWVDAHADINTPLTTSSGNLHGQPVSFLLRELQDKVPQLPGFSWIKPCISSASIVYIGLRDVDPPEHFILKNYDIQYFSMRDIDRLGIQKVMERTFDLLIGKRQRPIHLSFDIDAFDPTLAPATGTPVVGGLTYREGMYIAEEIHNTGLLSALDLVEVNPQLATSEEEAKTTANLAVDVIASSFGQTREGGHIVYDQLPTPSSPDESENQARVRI
# [6] = biological target: T3, Proteasome subunit beta (Trypanosoma cruzi) (UniProt O96673); assay: Trypanosoma cruzi proteasome chymotrypsin-like activity (TcProtChymo) assay.; note: in the data most compounds retested in dose-response had high values; type: functional; details: 9.37 µM
# T3 sequence (whole entry): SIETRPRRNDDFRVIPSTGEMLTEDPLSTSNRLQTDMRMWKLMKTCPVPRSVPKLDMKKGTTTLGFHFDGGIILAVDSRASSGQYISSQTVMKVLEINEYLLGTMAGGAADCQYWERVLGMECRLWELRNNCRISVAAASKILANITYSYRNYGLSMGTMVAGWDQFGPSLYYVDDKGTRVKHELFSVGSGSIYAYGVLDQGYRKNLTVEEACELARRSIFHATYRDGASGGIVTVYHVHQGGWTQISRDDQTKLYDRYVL
# Homo sapiens = species: Homo sapiens; assay: To identify inhibition of the IFN signalling (Jak-Stat) pathway via expression of an eGFP reporter gene under the control of an IFN-stimulated response element (ISRE) containing MxA promoter.; type: functional; details: 30 µM
# [7] = biological target: T4, Tyrosyl-tRNA synthetase, putative (Trypanosoma cruzi (strain CL Brener)) (UniProt Q4DSP6); assay: Trypanosoma cruzi tyrosyl tRNA synthetase (TcYRS) _High Tyrosine SOP; type: functional; details: 30 µM; note: in the data most compounds retested in dose-response had high values
# T4 sequence (whole entry): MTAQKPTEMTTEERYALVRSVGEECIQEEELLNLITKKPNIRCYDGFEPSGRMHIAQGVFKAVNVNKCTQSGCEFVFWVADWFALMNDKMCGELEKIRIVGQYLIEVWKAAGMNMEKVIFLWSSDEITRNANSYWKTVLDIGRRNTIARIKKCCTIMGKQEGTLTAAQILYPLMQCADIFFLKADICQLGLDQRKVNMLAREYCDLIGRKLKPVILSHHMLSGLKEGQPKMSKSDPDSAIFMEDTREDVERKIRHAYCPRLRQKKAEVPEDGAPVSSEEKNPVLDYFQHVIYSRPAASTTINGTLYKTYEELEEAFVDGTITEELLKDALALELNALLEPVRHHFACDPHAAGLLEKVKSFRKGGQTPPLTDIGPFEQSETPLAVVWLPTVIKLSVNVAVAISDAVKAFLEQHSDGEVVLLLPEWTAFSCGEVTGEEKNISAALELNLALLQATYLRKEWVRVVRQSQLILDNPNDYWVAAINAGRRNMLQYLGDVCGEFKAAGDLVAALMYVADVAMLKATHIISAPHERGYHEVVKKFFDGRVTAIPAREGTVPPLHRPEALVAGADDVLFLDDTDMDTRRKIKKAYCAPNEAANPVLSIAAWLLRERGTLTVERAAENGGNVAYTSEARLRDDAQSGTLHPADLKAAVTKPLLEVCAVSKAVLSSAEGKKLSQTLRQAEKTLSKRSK
# [8] = biological target: T4, Tyrosyl-tRNA synthetase, putative (Trypanosoma cruzi (strain CL Brener)); assay: Trypanosoma cruzi tyrosyl tRNA synthetase (TcYRS) SOP; type: functional; details: 30 µM
# [9] = biological target: Chromo domain-containing protein 1 (Saccharomyces cerevisiae (strain ATCC 204508 / S288c) (Baker's yeast)) (UniProt P32657); assay: ScCHD-1 Enzyme Inhibition Assay; type: functional; details: 30 µM; note: in the data most compounds retested in dose-response had high values
# Chain of Chromo domain-containing protein 1 (Saccharomyces cerevisiae (strain ATCC 204508 / S288c) (Baker's yeast)) (P32657 whole entry, the tested form may be a part): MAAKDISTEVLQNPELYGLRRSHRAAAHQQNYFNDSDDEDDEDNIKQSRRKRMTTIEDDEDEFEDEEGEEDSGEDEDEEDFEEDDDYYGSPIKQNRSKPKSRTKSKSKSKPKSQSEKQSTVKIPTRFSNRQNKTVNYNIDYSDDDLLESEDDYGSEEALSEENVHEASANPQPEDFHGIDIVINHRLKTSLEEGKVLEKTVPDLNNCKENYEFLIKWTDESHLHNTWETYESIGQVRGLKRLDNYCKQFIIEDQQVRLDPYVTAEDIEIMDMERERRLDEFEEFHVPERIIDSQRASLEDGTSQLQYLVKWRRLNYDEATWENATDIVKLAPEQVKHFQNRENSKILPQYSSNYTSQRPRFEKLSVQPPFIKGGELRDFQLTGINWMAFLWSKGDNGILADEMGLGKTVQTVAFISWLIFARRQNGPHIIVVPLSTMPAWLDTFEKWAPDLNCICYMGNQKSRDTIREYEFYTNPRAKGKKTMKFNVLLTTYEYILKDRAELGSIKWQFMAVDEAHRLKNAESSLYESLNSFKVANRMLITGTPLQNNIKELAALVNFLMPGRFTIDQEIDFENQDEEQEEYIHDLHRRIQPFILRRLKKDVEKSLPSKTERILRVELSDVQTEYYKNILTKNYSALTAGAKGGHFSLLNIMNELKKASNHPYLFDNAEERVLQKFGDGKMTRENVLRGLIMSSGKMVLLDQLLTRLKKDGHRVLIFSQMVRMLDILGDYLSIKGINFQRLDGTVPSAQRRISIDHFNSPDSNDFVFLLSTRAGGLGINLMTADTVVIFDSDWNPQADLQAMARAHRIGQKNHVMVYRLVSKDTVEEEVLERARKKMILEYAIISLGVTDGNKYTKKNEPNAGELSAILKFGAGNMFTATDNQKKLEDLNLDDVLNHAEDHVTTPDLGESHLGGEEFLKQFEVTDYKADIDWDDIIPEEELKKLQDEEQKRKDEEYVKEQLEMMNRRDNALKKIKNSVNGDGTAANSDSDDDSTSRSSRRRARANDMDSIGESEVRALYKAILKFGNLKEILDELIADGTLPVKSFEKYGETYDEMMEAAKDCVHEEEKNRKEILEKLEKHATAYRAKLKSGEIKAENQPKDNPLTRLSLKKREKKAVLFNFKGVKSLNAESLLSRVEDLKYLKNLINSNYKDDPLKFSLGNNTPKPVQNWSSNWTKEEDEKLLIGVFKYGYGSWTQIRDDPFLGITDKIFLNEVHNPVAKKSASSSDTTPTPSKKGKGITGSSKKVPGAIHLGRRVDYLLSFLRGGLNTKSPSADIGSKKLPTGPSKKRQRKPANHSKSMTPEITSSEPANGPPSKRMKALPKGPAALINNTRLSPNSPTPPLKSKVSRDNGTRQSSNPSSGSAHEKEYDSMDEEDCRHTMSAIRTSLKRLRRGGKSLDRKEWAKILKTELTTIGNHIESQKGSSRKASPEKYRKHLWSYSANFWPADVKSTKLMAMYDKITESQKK
# Chain of Protein translocase subunit SecA (Escherichia coli (strain K12)) (P10408 whole entry): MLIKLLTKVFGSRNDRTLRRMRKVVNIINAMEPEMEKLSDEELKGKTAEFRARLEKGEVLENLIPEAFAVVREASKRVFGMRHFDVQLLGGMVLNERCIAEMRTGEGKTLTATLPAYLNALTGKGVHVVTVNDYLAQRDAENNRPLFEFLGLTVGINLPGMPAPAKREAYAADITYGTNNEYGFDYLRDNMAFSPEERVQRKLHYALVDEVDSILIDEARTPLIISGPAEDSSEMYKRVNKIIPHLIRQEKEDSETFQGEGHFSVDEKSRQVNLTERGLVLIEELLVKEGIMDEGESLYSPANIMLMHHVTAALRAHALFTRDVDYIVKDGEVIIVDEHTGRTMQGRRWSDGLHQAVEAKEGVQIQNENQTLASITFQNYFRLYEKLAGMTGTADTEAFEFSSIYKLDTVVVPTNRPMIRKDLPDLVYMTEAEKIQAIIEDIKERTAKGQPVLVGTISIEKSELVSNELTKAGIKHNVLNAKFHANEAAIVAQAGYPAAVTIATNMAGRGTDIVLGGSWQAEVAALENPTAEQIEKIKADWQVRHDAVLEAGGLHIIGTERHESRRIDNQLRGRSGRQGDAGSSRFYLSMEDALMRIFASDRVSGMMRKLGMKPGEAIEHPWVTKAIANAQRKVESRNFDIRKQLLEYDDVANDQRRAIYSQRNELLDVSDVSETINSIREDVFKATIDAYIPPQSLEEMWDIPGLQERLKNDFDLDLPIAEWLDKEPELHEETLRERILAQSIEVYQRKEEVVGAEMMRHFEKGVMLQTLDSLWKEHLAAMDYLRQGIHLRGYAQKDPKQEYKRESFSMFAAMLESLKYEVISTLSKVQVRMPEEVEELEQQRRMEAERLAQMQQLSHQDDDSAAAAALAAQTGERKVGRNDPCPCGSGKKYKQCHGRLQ
# Chain of Sialic acid-binding Ig-like lectin 9 (Homo sapiens) (Q9Y336 whole entry): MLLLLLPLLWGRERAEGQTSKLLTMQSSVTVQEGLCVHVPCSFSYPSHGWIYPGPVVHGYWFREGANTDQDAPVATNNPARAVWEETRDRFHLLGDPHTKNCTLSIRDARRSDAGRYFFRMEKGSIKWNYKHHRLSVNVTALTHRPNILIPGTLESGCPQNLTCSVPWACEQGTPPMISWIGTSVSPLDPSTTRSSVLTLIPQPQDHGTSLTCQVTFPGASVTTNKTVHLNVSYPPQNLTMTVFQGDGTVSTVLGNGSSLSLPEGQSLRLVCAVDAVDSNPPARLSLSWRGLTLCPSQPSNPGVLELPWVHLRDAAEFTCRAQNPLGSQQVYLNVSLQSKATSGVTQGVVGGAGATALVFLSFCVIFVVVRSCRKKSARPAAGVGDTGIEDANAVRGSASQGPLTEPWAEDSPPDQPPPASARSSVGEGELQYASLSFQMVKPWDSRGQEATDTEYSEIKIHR
Structure (SMILES),Percent Effect [1],Percent Effect [2],Percent Effect [3],Percent Effect [4],Percent Effect (Trypanosoma cruzi),Percent Effect [5],Percent Effect [6],Percent Effect (Homo sapiens),Percent Effect [7],Percent Effect [8],Percent Effect [9]
Cc1nc(C2(NCC(=O)NCCc3cccs3)CCCC2)no1,-2.85%,7.89%,-3.1%,0.327%,-4.38%,-9.47%,15.1%,6.74%,2.13%,15.6%,-1.92%
CNC(=O)CCc1cc(C)nc(C2CCCN2)n1 (stereo not given),-2.12%,-1.35%,6.23%,2.54%,-1.78%,3.02%,5.62%,13.2%,3.23%,-3.9%,6.64%
O=C(CCc1nccs1)N1CCN(c2ccc(Br)cn2)CC1,-7.37%,7.79%,14.3%,-8.09%,-1.27%,-1.05%,-4.12%,31.4%,2.86%,7.06%,-21.6%
CCOc1cccc2c1OCC(C(=O)NS(=O)(=O)c1ccc(C)s1)=C2,-4.93%,-8.11%,-7.07%,7.91%,-1.98%,4.01%,9.01%,5.57%,-9.36%,-18.5%,-1.03%
CC(=O)N1CCN(C(=O)CCCc2nc(C(C)C)no2)CC1,-1.74%,15.2%,2.62%,-11.8%,-10.1%,4.56%,8.44%,37.4%,-0.493%,-1.27%,-5.47%
